Results reported in the supplement of paper PMC10849652.
About 7,900 targets were measured; listed, in parts, are those with a hit and a random draw of the rest. About 0.6% of all pairs of compound and target were hits.

Columns and labels:
Experiment in all cases: log2 fold change, soluble protein after heating vs DMSO (PISA); higher = thermal stabilisation; K562 cells, 10 uM, 30 min; active = over 0.2 and 3.5 SD of the protein, either way, in both replicates (recomputed)
saracatinib = compound: CN1CCN(CCOc2cc(OC3CCOCC3)c3c(Nc4c(Cl)ccc5c4OCO5)ncnc3c2)CC1 [saracatinib]
Method in brief: (§1)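 Aliquots of K562 cells (2×10^6 cells/mL) treated with 10 μM compound for 30 min were heated for 3 min over 48°C-58°C. After pooling and extraction in PBS with 0.5% NP-40 at 4°C, soluble protein from a 21,000xg, 90 min spin was quantified by TMTpro 16plex LC-MS/MS with channel sums equalised. Thermal stability is expressed against control samples, from duplicates, as a log2 fold change.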

sotrastaurin = compound: CN1CCN(c2nc(C3=C(c4c[nH]c5ccccc45)C(=O)NC3=O)c3ccccc3n2)CC1 [sotrastaurin]
Method in brief: as §1

alvocidib = compound: CN1CC[C@H](c2c(O)cc(O)c3c(=O)cc(-c4ccccc4Cl)oc23)[C@H](O)C1 [alvocidib]
Method in brief: as §1

Tubastatin A = compound: CN1CCc2c(c3ccccc3n2Cc2ccc(C(=O)NO)cc2)C1 [Tubastatin A]
Method in brief: as §1

[1] = compound: CNC(=O)C1=CC=CC=C1NC2=NC(=NC=C2Cl)NC3=C(C=C(C=C3)N4CCOCC4)OC
Method in brief: as §1

defactinib = compound: CNC(=O)c1ccc(Nc2ncc(C(F)(F)F)c(NCc3nccnc3N(C)S(C)(=O)=O)n2)cc1 [defactinib]
Method in brief: as §1

rucaparib = compound: CNCc1ccc(-c2[nH]c3cc(F)cc4c3c2CCNC4=O)cc1 [rucaparib]
Method in brief: as §1

[2] = compound: CNc1nc(-c2ccc3c(N)n[nH]c3c2)cc(N2C[C@@H](C(=O)NC3CCCCC3)CC[C@H]2C)n1
Method in brief: as §1

encorafenib = compound: COC(=O)N[C@@H](C)CNc1nccc(-c2cn(C(C)C)nc2-c2cc(Cl)cc(NS(C)(=O)=O)c2F)n1 [encorafenib]
Method in brief: as §1

[3] = compound: COC(=O)[C@H](CCSC)NC(=O)C1=C(C=C(C=C1)NC[C@H](CS)N)C2=CC=CC=C2
Method in brief: as §1

Measured: log2 fold change

RTF2 (UniProt Q9BY42)
UniProt Q9BY42, sequence (Q9BY42 whole entry, looked up): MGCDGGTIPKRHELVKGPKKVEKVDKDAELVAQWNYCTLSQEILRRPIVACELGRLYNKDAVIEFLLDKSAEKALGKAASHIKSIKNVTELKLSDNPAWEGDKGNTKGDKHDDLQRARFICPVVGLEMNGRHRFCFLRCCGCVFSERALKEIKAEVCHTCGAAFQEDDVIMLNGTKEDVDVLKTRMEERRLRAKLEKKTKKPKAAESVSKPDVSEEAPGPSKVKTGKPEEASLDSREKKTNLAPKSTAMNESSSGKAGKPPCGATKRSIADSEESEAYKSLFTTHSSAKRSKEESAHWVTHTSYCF
inactive: saracatinib -0.021 | sotrastaurin -0.007 | alvocidib -0.01 | Tubastatin A 0.099 | [1] 0.083 | defactinib -0.151 | rucaparib 0.027 | [2] -0.142 | encorafenib 0.058 | [3] -0.045

RAPGEF4 (UniProt Q8WZA2)
UniProt Q8WZA2, sequence (Q8WZA2 whole entry, looked up): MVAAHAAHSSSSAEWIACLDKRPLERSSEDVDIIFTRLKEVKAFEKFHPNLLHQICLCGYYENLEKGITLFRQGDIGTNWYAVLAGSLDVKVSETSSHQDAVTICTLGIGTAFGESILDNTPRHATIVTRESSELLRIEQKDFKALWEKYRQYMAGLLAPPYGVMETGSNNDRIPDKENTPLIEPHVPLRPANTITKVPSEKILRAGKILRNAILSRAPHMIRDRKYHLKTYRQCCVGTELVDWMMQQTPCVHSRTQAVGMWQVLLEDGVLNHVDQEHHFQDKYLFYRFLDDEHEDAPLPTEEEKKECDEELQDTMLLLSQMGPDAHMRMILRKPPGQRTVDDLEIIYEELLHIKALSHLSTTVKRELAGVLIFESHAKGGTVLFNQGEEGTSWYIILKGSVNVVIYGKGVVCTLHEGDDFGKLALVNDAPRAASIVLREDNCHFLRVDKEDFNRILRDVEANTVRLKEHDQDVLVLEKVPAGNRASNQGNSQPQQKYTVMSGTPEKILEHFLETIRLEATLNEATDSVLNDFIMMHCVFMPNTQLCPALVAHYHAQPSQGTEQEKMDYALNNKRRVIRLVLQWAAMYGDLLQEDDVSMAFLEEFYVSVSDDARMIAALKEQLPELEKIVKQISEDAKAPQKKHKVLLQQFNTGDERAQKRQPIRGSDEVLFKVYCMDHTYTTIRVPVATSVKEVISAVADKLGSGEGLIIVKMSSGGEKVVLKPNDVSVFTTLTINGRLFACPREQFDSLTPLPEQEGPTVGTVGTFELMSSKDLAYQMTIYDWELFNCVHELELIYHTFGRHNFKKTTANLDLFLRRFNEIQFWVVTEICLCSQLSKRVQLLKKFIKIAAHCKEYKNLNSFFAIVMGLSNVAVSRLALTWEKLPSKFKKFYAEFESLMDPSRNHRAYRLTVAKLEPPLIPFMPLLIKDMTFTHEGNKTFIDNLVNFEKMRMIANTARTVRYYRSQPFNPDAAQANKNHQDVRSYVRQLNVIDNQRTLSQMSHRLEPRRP
inactive: saracatinib 0.045 | sotrastaurin -0.033 | alvocidib 0.04 | Tubastatin A 0.333 | [1] -0.114 | defactinib -0.057 | rucaparib -0.063 | [2] 0.083 | encorafenib 0.059 | [3] -0.123

RNF167 (UniProt Q9H6Y7)
inactive: saracatinib -0.03 | sotrastaurin 0.064 | alvocidib 0.055 | Tubastatin A -0.021 | [1] 0.035 | defactinib 0.059 | [2] 0.042 | [3] -0.006

RPS25 (UniProt P62851)
inactive: saracatinib -0.052 | sotrastaurin 0.007 | alvocidib 0.178 | Tubastatin A 0.094 | [1] 0.095 | defactinib 0.184 | rucaparib 0.124 | [2] 0.076 | encorafenib 0.01 | [3] 0.024

SDHAF4 (UniProt Q5VUM1)
UniProt Q5VUM1, sequence (Q5VUM1 whole entry, looked up): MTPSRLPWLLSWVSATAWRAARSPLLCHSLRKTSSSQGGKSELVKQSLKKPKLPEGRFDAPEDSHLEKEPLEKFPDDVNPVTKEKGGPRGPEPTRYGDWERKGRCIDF
inactive: saracatinib 0.139 | sotrastaurin 0.072 | alvocidib 0.079 | Tubastatin A 0.086 | [1] -0.037 | rucaparib -0.067 | [2] -0.032 | encorafenib -0.01

SAMSN1 isoform 3 (UniProt Q9NSI8)
UniProt Q9NSI8, sequence (Q9NSI8 whole entry, looked up): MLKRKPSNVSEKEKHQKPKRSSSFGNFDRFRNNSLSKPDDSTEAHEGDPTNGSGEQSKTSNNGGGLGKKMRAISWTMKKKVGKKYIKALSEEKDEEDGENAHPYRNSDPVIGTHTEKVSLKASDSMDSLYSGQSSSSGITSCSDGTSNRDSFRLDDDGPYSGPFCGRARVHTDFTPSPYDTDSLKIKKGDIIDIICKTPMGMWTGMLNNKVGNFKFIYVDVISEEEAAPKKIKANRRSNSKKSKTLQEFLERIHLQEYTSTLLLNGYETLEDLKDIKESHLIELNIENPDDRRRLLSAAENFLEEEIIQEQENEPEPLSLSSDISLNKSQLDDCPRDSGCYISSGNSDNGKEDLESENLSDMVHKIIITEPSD
inactive: saracatinib -0.023 | sotrastaurin -0.081 | alvocidib -0.058 | Tubastatin A 0.036 | [1] 0.002 | defactinib -0.051 | rucaparib -0.003 | [2] -0.029 | encorafenib 0.046 | [3] 0.024

RNPS1 (UniProt Q15287)
UniProt Q15287, sequence (Q15287 whole entry, looked up): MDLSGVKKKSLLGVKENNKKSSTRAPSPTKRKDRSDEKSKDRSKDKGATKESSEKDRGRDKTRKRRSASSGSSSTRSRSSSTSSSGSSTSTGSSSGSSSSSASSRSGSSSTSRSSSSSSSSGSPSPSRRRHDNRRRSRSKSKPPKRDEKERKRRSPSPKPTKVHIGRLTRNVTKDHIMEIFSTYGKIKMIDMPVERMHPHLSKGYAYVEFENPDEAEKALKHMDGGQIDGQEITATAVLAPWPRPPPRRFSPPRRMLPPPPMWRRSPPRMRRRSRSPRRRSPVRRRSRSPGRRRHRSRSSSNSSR
inactive: saracatinib 0.036 | sotrastaurin 0.013 | alvocidib -0.016 | Tubastatin A 0.107 | [1] -0.243 | defactinib -0.067 | rucaparib 0.023 | [2] -0.026 | encorafenib -0.033 | [3] -0.019

RIOK2 (UniProt Q9BVS4)
UniProt Q9BVS4, sequence (Q9BVS4 whole entry, looked up): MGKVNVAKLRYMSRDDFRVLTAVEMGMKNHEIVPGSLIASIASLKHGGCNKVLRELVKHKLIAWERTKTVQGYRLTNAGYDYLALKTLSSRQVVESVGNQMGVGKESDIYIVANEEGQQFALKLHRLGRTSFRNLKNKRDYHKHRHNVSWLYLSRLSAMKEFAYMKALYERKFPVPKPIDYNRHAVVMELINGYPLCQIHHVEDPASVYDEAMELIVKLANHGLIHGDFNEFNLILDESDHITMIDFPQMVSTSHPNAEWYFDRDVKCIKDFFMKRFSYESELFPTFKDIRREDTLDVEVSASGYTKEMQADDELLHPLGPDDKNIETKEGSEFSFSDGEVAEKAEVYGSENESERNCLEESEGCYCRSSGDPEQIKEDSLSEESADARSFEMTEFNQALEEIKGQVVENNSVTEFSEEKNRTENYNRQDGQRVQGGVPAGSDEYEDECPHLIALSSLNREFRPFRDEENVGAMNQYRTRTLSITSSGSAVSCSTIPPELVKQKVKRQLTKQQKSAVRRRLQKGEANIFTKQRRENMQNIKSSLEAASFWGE
inactive: saracatinib -0.073 | sotrastaurin 0.033 | alvocidib 0.169 | Tubastatin A 0.067 | [1] 0.195 | defactinib 0.138 | rucaparib 0.014 | [2] 0.069 | encorafenib 0.05 | [3] -0.009

RPL31 (UniProt P62899)
inactive: saracatinib -0.068 | sotrastaurin -0.003 | alvocidib 0.294 | Tubastatin A 0.147 | [1] 0.096 | defactinib 0.282 | rucaparib 0.238 | [2] 0.121 | encorafenib 0.088 | [3] -0.052

RABGAP1L isoform 5 (UniProt Q5R372)
inactive: saracatinib -0.027 | sotrastaurin 0.017 | alvocidib -0.053 | Tubastatin A -0.056 | [1] -0.014 | [2] -0.071

RPS19 (UniProt P39019)
inactive: saracatinib -0.024 | sotrastaurin 0.001 | alvocidib 0.178 | Tubastatin A 0.089 | [1] 0.07 | defactinib 0.167 | rucaparib 0.136 | [2] 0.064 | encorafenib 0.028 | [3] -0.004

RCC1 isoform 2 (UniProt P18754)
UniProt P18754, sequence (P18754 whole entry, looked up): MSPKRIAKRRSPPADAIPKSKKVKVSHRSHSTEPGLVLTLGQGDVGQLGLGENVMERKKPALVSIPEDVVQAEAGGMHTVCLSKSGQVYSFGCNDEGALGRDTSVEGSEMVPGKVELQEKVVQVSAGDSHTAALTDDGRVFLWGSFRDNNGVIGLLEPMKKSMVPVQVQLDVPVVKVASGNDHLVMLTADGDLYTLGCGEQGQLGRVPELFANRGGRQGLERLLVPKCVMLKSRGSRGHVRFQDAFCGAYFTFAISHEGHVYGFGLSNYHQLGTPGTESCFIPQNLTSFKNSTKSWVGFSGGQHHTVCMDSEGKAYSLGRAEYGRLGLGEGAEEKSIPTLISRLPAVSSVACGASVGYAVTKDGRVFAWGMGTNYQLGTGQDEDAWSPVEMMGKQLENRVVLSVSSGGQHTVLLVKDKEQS
inactive: saracatinib -0.076 | sotrastaurin -0.049 | alvocidib -0.234 | Tubastatin A 0.164 | [1] -0.083 | defactinib -0.224 | rucaparib -0.008 | [2] 0.146 | encorafenib 0.045 | [3] -0.07

SEH1L isoform 1 (UniProt Q96EE3)
inactive: saracatinib 0.009 | sotrastaurin -0.022 | alvocidib 0.018 | Tubastatin A -0.015 | [1] -0.029 | defactinib -0.012 | rucaparib -0.016 | [2] -0.053 | encorafenib 0.025 | [3] -0.007

SIDT2 isoform 2 (UniProt Q8NBJ9)
UniProt Q8NBJ9, sequence (Q8NBJ9 whole entry, looked up): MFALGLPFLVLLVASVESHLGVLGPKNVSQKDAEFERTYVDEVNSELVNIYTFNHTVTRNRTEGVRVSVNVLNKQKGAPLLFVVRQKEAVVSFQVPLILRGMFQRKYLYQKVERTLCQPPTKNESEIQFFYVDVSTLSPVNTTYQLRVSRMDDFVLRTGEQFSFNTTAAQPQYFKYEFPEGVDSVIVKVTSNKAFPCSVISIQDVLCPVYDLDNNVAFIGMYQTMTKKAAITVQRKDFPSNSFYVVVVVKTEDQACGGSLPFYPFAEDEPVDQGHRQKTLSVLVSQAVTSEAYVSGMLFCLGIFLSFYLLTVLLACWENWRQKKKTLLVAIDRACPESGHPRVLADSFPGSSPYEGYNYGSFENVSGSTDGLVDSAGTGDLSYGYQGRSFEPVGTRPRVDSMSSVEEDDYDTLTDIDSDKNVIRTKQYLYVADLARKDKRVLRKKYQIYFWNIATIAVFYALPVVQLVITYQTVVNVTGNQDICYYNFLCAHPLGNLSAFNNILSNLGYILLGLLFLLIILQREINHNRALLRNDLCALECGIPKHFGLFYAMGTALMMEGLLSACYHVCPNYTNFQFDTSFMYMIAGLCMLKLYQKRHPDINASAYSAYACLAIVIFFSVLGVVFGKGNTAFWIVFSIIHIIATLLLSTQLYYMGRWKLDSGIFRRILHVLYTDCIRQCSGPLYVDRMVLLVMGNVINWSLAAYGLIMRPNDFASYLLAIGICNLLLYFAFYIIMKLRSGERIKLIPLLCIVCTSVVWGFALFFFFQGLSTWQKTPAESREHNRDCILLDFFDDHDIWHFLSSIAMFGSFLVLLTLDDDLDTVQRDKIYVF
inactive: saracatinib 0.08 | sotrastaurin 0.024 | alvocidib 0.047 | Tubastatin A -0.083 | [1] 0.104 | defactinib -0.064 | rucaparib -0.002 | [2] -0.088 | encorafenib -0.053 | [3] -0.176
